Screening data as filed in PubChem BioAssay.
A selection: hits, their analogues and other compounds. The true share with any hit is near 11%.
PNC inhibitor: perinucleolar compartment assembly inhibition | PC3M PTB-GFP, PNC prevalence imaging, 16 h; active compounds read low | activity change (PNC), negative = inhibition, % at 10 µM | 3.1% of 140,000 active | AID 2417;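 active means readout at or below -70, meaning at least 70% loss of cells showing the perinucleolar compartment, a nuclear body marking cancer cells; inconclusive means readout between -30 and a set limit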;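 further: plate controls were DMSO wells for no effect and camptothecin positive control wells for full effect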
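Compounds are pinned in duplicate onto adhered PC3M cells stably expressing GFP-tagged PTB and incubated 16 h at 37 C. Cells are then fixed, nuclei stained with Hoechst, and PNC-positive cells counted.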
ALDH1A1 inh: ALDH1A1 (human) enzyme inhibition; P00352; Purified ALDH1A1, NADH fluorescence, propionaldehyde substrate; Potency, µM (top dose mostly 75.3 µM), for the others: at the highest dose activity, negative = inhibition, hits mostly inhibitors; 7.3% of 220,000 active;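 further: potency means the concentration at half of the fitted maximal effect; plate controls were no enzyme wells and a reference inhibitor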
Target sequence (P00352 whole entry, looked up): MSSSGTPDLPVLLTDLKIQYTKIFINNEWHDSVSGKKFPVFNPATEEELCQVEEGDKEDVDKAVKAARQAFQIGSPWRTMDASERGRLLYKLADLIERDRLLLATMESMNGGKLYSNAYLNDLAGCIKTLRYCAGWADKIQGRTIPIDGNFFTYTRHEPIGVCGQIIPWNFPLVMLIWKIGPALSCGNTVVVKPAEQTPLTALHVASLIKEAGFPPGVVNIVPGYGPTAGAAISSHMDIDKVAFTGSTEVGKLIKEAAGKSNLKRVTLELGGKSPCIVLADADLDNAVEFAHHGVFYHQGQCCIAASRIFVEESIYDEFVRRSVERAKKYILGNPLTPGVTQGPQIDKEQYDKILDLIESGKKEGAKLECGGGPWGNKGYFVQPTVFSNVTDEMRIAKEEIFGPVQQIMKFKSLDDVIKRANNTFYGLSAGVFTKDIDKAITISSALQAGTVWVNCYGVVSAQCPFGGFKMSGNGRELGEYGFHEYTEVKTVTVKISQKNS
RGS12 GoLoco inh: inhibitors of human Gai1-RGS12 GoLoco interaction (red fluorophore); P63096; Gai1:RGS12 GoLoco peptide FP, rhodamine, 10 min; Potency, µM (doses to about 61.6 µM), for inactives: at the highest dose activity, negative = inhibition, actives largely listed as inhibitors; 0.44% of 230,000 active; active means well fitted inhibition curve with a large enough effect, not every such curve was filed as active; inactive means no such curve, though single readings can be large or run the other way; further: potency means the concentration at half of the fitted maximal effect; on the % scale 0 is the no-effect control and ±100 the full control effect; nearly all actives have a fitted effect of over 30% in size
HTT aggregate: reduces HttQ103-GFP aggregates in PC12 cells. PC12 HttQ103-GFP aggregates, Acumen cytometry, 40 h. Potency, µM (top dose mostly 46.1 µM), without a hit: top-dose activity change, negative = inhibition, hits mostly inhibitors. 1.1% of 220,000 active; active means well fitted curve in the direction sought with a large enough effect; inconclusive means small, poorly fitted or top-dose-only effect, or another doubt; inactive means no such curve, though single readings can be large; an effect the other way counts as inactive or inconclusive; further: potency means the concentration at half of the fitted maximal effect; on the % scale 0 is the no-effect control and ±100 the full control effect; nearly all actives have a fitted effect of over 60% in size
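Using laser scanning cytometry, GFP-positive aggregates were counted after lysis of PC12 cells induced with 100 nM tebufenozide to express HTT exon 1 Q103–GFP. Compounds were tested in titration.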
HTT ATP protect: Huntington cell model cytoprotection by ATP luminescence; PC12 HTT-Q103 induced, cytoprotection, ATP luminescence, 40 h; Potency, µM (top dose mostly 56.4 µM), inactives show cytoprotection (ATP increase), hits mostly activators; 0.14% of 230,000 active; AID 1471; active means well fitted curve in the direction sought with a large enough effect; inconclusive means small, poorly fitted or top-dose-only effect, or another doubt; inactive means no such curve, though single readings can be large; an effect the other way counts as inactive or inconclusive; further: potency means the concentration at half of the fitted maximal effect; % of control where 0% means no effect; nearly all actives have a fitted effect of over 45% in size
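ATP quantification (ATPlite) reports survival of PC12 cells in which tebufenozide, 100 nM final, switches on Htt exon 1 with 103 glutamines linked to GFP; compounds are titrated.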
HPGD block: blocks human HPGD enzyme activity; P15428; Potency, µM, for the others: at the top dose activity change, negative = inhibition, most hits filed as inhibitors; purified HPGD, NADH fluorescence kinetic, PGE2 substrate; AID 894; 4.3% of 150,000 active; further: potency means the concentration at half of the fitted maximal effect; on the % scale 0 is the no-effect control and ±100 the full control effect
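20 nM HPGD preincubated 15 min at room temperature with compound in 50 mM Tris-HCl pH 8, 0.01% Tween 20. Started with 1 mM NAD+ and 30 uM prostaglandin E2; NADH fluorescence (360/450 nm) read 5 times over 30-s intervals, last minus first.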
* hit, by the source's call; ? = inconclusive; nt = no result given; [ ] = dose if it differs, or a comment. Unless noted, the call rests on the fitted dose curve; in most records, active means well fitted inhibition curve with a large enough effect (not every such curve was filed as active); inconclusive means small, poorly fitted or top-dose-only effect, or another doubt; inactive means no such curve, though single readings can be large or run the other way.

SMILES	PNC inhibitor	ALDH1A1 inh	RGS12 GoLoco inh	HTT aggregate	HTT ATP protect	HPGD block
N[C@@]1(C(=O)O)CO[C@H]2[C@H](C(=O)O)[C@H]21	nt	-9%	12%	nt	-50%	-9%
O=C(O)[C@@H](O)c1ccc(F)cc1	nt	1%[13.5 µM]	4%[14.2 µM]	nt	-3%[10 µM]	-4%
CN1CCN(C(=O)c2sc(=S)n(-c3ccccc3)c2N)CC1	-97*	3.2µM*	-2%	?	1%[10 µM]	7.9µM*
Cc1cc(C)c2ccc(N)nc2c1O	-23	4%	10%	8.9µM*	16%[1.9 µM]	-8%
Cc1nc(NS(=O)(=O)c2ccccc2)sc1NC(=O)OC(C)C	2	?	-7%	0%	-10%	-18%
O=S(=O)(c1ccc(Cl)cc1Cl)n1ccc2cccnc21	nt	1%	1%	6%	-16%	nt
COC(=O)C1=C(C)Nc2nnnn2C1c1ccco1 (stereo not given)	-3	10µM*	-2%	-21%	-1%	?
O=C1CC(=C(c2ccccc2)c2ccccc2)C(=O)N1CCCCN1CCN(c2cccc(Cl)c2)CC1	-8	0%	5%	?	-38%	-5%
CCCNS(=O)(=O)c1ccc(OCC(=O)Nc2ccccc2F)cc1	-112*	10%	11%	12%	11%[10 µM]	0%
CC(NC(=O)COc1ccc(Br)cc1)C(=O)O (stereo not given)	29	10µM*	2%	4%	1%	-15%
COc1ccc(C(=O)c2ccccc2)cc1	nt	-9%	9%	-12%	-14%	nt
COc1cc(C(=O)NC(=S)Nc2ccccc2[N+](=O)[O-])cc(OC)c1OC	nt	18µM*	5%	6%	-45%	nt
O=C1CCC=C1C(O)c1ccccc1 (stereo not given)	nt	1%	-10%	nt	-11%	-13%
C=CCOc1ccc(C2CC(C)=NN2c2ccccc2)cc1 (stereo not given)	?	4%	2%	2%	-16%[10 µM]	-9%
CSc1ccc(Cl)c(C(=O)NCC(C)C)c1	?	0%	-12%	2µM*	-17%[0.074 µM]	-15%
CCc1cc(C=NC2CCCCC2)c(O)s1	?	?	-9%	-5%	-17%	4.5µM*
O=C(Nc1nc(-c2ccco2)c(-c2ccco2)s1)C1CC(=O)N(c2ccc3c(c2)OCCO3)C1 (stereo not given)	0	1.1µM*	17%	3%	-27%[10 µM]	?
COc1ccc(-c2nc3cnc(N4CCOCC4)nc3n(-c3ccc(OC)cc3)c2=O)cc1	nt	?	7%	nt	-38%	nt
COc1ccc(CCNC(=O)c2cc(-c3cc(Cl)ccc3O)n[nH]2)cc1OC	nt	nt	2%	3%[9.22 µM]	-13%[10 µM]	nt
N#Cc1ccc(C(=O)Nc2cc(S(=O)(=O)Nc3ccc(Cl)cc3)ccc2N2CCCCC2)cc1	-9	?	-4%	10%	-4%[10 µM]	3%
NC(=O)c1nsc(C(=O)N(CC(=O)NC2CCCC2)c2cnc3ccccc3c2)c1N	nt	nt	5%	-37%[9.22 µM]	5%[10 µM]	nt
C#CCN1C(=O)S/C(=C/c2cc(C)n(CC)c2C)C1=O	17	7.5µM*	nt	13%	-15%[10 µM]	nt
COCCNc1ncnc2ccc(-c3ccc(N(C)C)cc3)cc12	nt	?	-16%	nt	-55%	nt
COC1=CC(=O)C(C(=O)c2ccccc2)=CC1=O	nt	?	6.3µM*	nt	nt	4.5µM*
CCSc1ccccc1C(=O)NCc1ccco1	?	2%	4%	-3%	8%	13µM*
SMILES	PNC inhibitor	ALDH1A1 inh	RGS12 GoLoco inh	HTT aggregate	HTT ATP protect	HPGD block
Cc1ccc(NCC(=O)N/N=C/c2cc3ccccc3nc2Cl)cc1	-13	10µM*	5%	22%	-32%	-14%
CCCCOc1ccc(C(=O)NNC(=S)NC(=O)CC)cc1	?	-2%	1%	?	4%[10 µM]	-2%
Cc1c(Cn2ccnc2)c2ccccc2n1CCC(=O)O	nt	nt	nt	7%	?	nt
O=C(c1cc(NC(=O)C23CC4CC(CC(C4)C2)C3)cc(NC(=O)C23CC4CC(CC(C4)C2)C3)c1)N1CCCCC1	-97*	5%	11%	?	9%[10 µM]	-14%
CCOc1cc2[nH]c(=O)n(CCCN3CCN(c4ccc(OC)cc4)CC3)c(=O)c2cc1OCC	nt	-12%	2%	11%	-7%	nt
Cc1ccccc1C(=O)N1CCC(C(=O)Nc2ccc3c(c2)OCO3)CC1	-29	-18%	3%	-8%	-20%[10 µM]	0%
Cc1cc(C)nc(NS(=O)(=O)c2ccc(NC(=O)c3ccc4c(c3)OCCO4)cc2)n1	nt	25µM*	18%	-3%	-109%	nt
CC(=O)OCCNc1cc(Sc2nc3ccccc3[nH]2)c2nonc2c1[N+](=O)[O-]	-19	10%	-24%	?	-35%[10 µM]	3.2µM*
O=C(O)c1ccc2nc(-c3ccco3)c(-c3ccco3)nc2c1	nt	?	-21%	2%[9.22 µM]	7%[10 µM]	nt
COCCNC(=S)N(c1ccccc1)C(C)C	nt	?	8%	25%	-19%	nt
Cc1cc(=O)n2nc(N3CCCC(C(=O)N4CCN(c5ccccc5)CC4)C3)sc2n1 (stereo not given)	-117*	-15%	4%	23%	-21%	-3%
Cc1coc(C)c1C(=O)CC1(O)C(=O)Nc2cc(Cl)cc(Cl)c21 (stereo not given)	?	3.2µM*	-4%	7%	-3%	-4%
CCCCC(=O)N(c1ccc(C(=O)O)cc1)c1nc(-c2ccc(Cl)cc2)c(CC)s1	nt	-9%	1%	-17%[9.22 µM]	-34%[1.9 µM]	nt
N#C/C(=C(/O)c1ccc(C(=O)c2ccccc2)cc1)c1nc2ccccc2[nH]1	nt	15%	-3%	6%[9.22 µM]	3%[10 µM]	nt
Cc1c(-n2c(SCC(=O)O)nnc2-c2ccccc2Cl)c(=O)n(-c2ccccc2)n1C	-97*	6%	3%	9%	12%	-4%
O=c1c(CCc2ccccc2)nc2cnc(N3CCNCC3)nc2n1CCc1ccccc1	nt	?	31%	nt	-329%	?
O=C(O)c1ccc2c(c1)C(=O)/C(=C/c1ccccc1)C2=O	-6	-15%	-13%	-15%	-11%[10 µM]	13µM*
